# In PubChem BioAssay:
# This is one part of the list. Calls of active or inactive are those of the source. Cut-off read from the data, not from the text of the source, unless noted: active = inhibition above about 25%; inactive = the rest.
# Legend:
# [1] = target: Nuclear receptor coactivator 1 (Homo sapiens) (UniProt Q15788); test: NCOA1 GAL4-fusion reporter inhibition – cell-based, luminescence, quadruplicate, confirmation (AID 588820;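 active = mean inhibition above 46.68%, the untreated control wells mean plus 3 SD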;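 note: 0% = DMSO wells and 100% = gossypol 36 µM treated wells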); conditions: HEK293 GAL4-SRC1 luciferase reporter, at 3.6 µM, hits give high values
# Nuclear receptor coactivator 1 (Homo sapiens), sequence (Q15788 whole entry, looked up, the tested form may be a part): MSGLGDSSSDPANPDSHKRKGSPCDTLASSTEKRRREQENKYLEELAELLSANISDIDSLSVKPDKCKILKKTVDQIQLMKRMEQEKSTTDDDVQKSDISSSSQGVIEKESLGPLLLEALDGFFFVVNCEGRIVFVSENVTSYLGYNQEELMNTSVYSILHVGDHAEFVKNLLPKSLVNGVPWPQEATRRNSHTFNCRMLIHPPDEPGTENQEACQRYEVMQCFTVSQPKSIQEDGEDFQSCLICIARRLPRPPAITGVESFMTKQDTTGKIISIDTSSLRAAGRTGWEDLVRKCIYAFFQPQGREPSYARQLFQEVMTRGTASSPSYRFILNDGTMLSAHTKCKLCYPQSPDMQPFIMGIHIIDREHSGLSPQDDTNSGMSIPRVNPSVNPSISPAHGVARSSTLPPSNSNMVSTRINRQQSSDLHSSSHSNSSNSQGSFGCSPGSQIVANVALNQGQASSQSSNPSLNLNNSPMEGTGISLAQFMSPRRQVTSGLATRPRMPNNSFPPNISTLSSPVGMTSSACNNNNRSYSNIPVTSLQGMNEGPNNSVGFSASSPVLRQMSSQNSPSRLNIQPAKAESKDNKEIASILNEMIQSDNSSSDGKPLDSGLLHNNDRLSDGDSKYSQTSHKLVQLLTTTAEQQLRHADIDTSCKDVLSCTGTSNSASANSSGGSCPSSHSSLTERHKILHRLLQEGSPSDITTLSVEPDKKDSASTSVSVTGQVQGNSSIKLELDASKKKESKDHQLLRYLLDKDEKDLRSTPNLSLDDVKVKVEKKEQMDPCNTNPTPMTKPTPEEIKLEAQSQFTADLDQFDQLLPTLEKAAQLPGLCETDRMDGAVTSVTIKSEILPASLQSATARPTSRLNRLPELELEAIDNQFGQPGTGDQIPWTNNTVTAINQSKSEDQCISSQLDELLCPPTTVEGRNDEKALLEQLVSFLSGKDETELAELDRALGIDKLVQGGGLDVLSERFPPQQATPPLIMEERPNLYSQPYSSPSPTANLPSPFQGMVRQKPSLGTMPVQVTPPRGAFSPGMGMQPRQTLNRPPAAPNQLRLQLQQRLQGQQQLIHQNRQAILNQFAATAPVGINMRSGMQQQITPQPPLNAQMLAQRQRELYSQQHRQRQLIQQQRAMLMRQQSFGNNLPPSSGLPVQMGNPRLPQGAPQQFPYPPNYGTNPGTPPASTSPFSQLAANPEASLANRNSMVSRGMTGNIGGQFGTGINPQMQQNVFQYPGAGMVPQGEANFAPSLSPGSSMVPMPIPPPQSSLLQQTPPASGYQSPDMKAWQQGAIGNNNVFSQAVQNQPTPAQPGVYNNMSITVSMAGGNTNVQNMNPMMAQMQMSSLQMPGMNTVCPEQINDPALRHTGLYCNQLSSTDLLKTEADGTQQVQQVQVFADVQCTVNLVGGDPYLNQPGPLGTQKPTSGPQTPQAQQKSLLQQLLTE
# [2] = repression of VP16-driven luciferase reporter – cell-based, luminescence, high throughput, counter-screen for SRC1 inhibitor project (AID 588824); conditions: cell-based VP16 transactivation luciferase luminescence; at 3.6 µM; hits give high values
# [3] = StAR promoter reporter inhibitors, counter-screen for LRH-1 inverse agonist project, cell-based, luminescence, high throughput (AID 651611; in the data active = inhibition above about 28%); conditions: StAR promoter luciferase reporter counterscreen, at 3.6 µM, hits give high values
# [4] = target: Nuclear receptor subfamily 5 group A member 2 (Homo sapiens) (UniProt O00482); test: NR5A2 activity suppression in reporter cells – cell-based, luminescence, confirmation (AID 651613; in the data active = inhibition above about 42%;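 note: HEK293T cells co-transfected with LRH-1 and StAR promoter luciferase reporter; 0% = vehicle wells and 100% = parental cells lacking receptor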); conditions: cell-based LRH-1 luciferase reporter, inverse agonism; at 3.6 µM; hits give high values
# Nuclear receptor subfamily 5 group A member 2 (Homo sapiens), sequence (O00482 whole entry, looked up): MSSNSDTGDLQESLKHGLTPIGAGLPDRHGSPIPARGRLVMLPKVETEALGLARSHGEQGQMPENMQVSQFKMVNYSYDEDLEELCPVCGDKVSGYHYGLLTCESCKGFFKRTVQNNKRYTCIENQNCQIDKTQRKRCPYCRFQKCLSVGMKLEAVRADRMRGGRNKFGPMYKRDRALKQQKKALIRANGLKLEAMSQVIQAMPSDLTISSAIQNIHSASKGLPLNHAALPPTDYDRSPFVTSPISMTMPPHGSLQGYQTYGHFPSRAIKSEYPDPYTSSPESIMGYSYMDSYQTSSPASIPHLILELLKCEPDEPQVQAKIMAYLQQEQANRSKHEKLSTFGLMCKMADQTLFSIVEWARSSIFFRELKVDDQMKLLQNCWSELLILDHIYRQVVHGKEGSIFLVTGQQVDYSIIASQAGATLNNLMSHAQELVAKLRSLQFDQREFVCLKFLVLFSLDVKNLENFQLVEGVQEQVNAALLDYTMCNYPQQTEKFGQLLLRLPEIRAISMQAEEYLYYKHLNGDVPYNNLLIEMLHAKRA
# [5] = target: Steroidogenic factor 1 (Homo sapiens) (UniProt Q13285); test: inverse agonism at SF1 nuclear receptor – cell-based, luminescence, high throughput, counter-screen for LRH-1 inverse agonist project (AID 651614; in the data active = inhibition above about 44%;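 note: cells cotransfected with StAR promoter reporter and SF1 expression vector; 0% = vehicle on cells with receptor and 100% = vehicle on cells lacking receptor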); conditions: cell-based SF1 luciferase reporter, at 3.6 µM, hits give high values
# Steroidogenic factor 1 (Homo sapiens), sequence (Q13285 whole entry, looked up, the tested form may be a part): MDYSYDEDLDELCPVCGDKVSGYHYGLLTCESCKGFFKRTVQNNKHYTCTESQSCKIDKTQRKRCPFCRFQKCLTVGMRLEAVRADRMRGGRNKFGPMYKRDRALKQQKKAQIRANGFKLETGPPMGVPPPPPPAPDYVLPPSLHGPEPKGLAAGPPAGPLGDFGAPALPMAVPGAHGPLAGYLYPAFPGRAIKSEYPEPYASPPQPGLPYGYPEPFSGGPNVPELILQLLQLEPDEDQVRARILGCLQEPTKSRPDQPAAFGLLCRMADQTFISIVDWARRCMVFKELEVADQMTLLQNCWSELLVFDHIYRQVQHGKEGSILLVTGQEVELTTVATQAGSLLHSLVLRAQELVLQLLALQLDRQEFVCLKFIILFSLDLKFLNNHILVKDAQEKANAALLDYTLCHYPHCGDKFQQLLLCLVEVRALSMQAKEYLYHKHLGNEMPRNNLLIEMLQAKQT
# [6] = compounds suppressing VP16-driven luciferase signal – cell-based, luminescence, high throughput, counter-screen for LRH-1 inverse agonist project (AID 651615; in the data active = inhibition above about 33%); conditions: Gal4-VP16 luciferase reporter cells, at 3.6 µM, hits give high values
# [7] = target: Photoreceptor-specific nuclear receptor (Homo sapiens) (UniProt Q9Y5X4); test: retest of NR2E3-NCOR disrupting agonists – cell-based, luminescence, CHO-S two-hybrid, confirmation (AID 624378;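 active = average inhibition above a cutoff equal to the mean inhibition of all tested compounds plus one SD, cut at about 70% in these data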;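 note: 0% = DMSO in NR2E3 cells and 100% = DMSO in cells lacking NR2E3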); conditions: CHO-S mammalian two-hybrid NR2E3-NCOR, luciferase luminescence; at 3.98 µM; hits give high values
# Photoreceptor-specific nuclear receptor (Homo sapiens), sequence (Q9Y5X4 whole entry, looked up): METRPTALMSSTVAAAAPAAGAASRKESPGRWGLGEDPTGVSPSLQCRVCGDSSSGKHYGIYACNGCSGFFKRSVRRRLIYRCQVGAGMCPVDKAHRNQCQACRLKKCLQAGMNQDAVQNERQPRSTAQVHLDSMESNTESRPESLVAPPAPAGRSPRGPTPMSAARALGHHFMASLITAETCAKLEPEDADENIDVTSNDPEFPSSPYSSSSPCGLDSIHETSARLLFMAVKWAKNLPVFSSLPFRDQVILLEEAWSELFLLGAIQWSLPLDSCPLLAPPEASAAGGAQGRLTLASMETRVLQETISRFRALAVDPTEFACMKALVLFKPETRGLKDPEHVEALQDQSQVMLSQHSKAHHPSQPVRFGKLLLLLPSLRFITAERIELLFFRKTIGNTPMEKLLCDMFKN
# [8] = nonselective effects on VP16 transactivation – cell-based, luminescence, CHO-S, high throughput, counter-screen for NR2E3 agonist project, confirmation (AID 624379;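 active = mean inhibition above a cutoff equal to the average over all tested compounds plus one standard deviation, cut at about 70% in these data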;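 note: 0% = DMSO with VP16-transfected cells and 100% = DMSO with cells lacking VP16; higher means less reporter light so more repression of VP16 activity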); conditions: CHO-S GAL4-VP16 luciferase reporter, at 3.98 µM, hits give high values
# [9] = VP16-driven transactivation reporter suppression – cell-based, luminescence, HEK293, counter-screen for COUP-TFII antagonist project (AID 687007; in the data active = inhibition above about 13%); conditions: HEK293 Gal4-VP16 luciferase reporter, at 8.5 µM, hits give high values
# [10] = target: COUP transcription factor 2 (Homo sapiens) (UniProt P24468); test: retest of COUP-TFII reporter suppressors – cell-based, luciferase reporter, HEK293, triplicate, confirmation (AID 687008;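 active = mean inhibition over three repeats above a set limit taken from the earlier primary screen, cut at about 38% in these data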;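 note: 100% = cells given the luciferase reporter alone without the COUP-TF2 vector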); conditions: HEK293 NGFI-A luciferase reporter, luminescence; at 8.5 µM; hits give high values
# COUP transcription factor 2 (Homo sapiens), sequence (P24468 whole entry, looked up): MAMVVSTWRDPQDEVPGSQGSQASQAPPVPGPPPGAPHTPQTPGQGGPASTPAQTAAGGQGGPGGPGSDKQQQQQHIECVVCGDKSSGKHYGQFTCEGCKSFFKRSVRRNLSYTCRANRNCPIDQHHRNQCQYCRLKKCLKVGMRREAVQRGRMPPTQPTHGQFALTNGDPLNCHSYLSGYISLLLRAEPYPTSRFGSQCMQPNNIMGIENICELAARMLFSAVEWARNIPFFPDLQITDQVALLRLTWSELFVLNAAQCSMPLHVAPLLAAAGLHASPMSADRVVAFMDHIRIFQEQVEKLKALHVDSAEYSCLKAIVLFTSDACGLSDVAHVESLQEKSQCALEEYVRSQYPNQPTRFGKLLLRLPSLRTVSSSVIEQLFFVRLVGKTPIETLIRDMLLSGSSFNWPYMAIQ
structure (smiles),measurement,setting,value
Cc1sc2ncnc(N3CCC(C(=O)Nc4cc(S(C)(=O)=O)ccc4Cl)CC3)c2c1C,inhibition,[1],14.9% (inactive)
same,inhibition,[2],9.27% (inactive)
Cc1cc(C)c(OCCN2CCCC2)c(Cl)c1,inhibition,[1],-3.95% (inactive)
same,inhibition,[2],2.73% (inactive)
COc1ccc(-n2cnc(N)c2C(=O)c2cccc([N+](=O)[O-])c2)cc1,inhibition,[1],38.1% (inactive)
same,inhibition,[2],18.6% (inactive)
O=C(COc1ccc(Cl)cc1Cl)NN1C(=O)C2C3C=CC(C3)C2C1=O (stereo unspecified),inhibition,[1],-1.23% (inactive)
same,inhibition,[2],-10.4% (inactive)
CCCCCCCCCCOC(=O)Cn1c(COc2ccccc2C)[n+](C)c2ccccc21,inhibition,[1],-8.25% (inactive)
same,inhibition,[2],6.65% (inactive)
same,inhibition,[3],-2.25% (inactive)
same,inhibition,[4],42.2% (active)
same,inhibition,[5],38.4% (inactive)
same,inhibition,[6],38.9% (active)
O=C(N/N=C/c1cc(Cl)ccc1O)c1ccccc1Br,inhibition,[1],12.6% (inactive)
same,inhibition,[2],7.53% (inactive)
CCCCCCCCNc1ncnc2ccccc12,inhibition,[1],-40.4% (inactive)
same,inhibition,[2],29.4% (active)
same,inhibition,[3],22.2% (inactive)
same,inhibition,[4],63.7% (active)
same,inhibition,[5],56.2% (active)
same,inhibition,[6],63.4% (active)
Cc1cccc(C(C)C)c1-n1nnnc1-c1ccccc1,inhibition,[1],-4.66% (inactive)
same,inhibition,[2],13.5% (inactive)
CCCOc1ccc(Cc2c(Cl)nc(SC)nc2NC)cc1,inhibition,[1],-9.8% (inactive)
same,inhibition,[2],24.6% (inactive)
same,inhibition,[7],94.6% (active)
same,inhibition,[8],85.9% (active)
same,inhibition,[3],4.85% (inactive)
same,inhibition,[4],54.9% (active)
same,inhibition,[5],55.9% (active)
same,inhibition,[6],35.5% (active)
same,inhibition,[9],2.67% (inactive)
same,inhibition,[10],44.7% (active)
CN=C(C)/C(C(=O)OC)=C(/O)c1c(F)cccc1F,inhibition,[1],-28.3% (inactive)
same,inhibition,[2],3.9% (inactive)
